Data: PubChem BioAssay AID1053118 (Broad Institute, 2014)
Results with a measured potency or affinity are listed apart. Activity calls are given as the source filed them.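 The calls were made as follows: active = fitted half-maximal concentration for ATP signal loss at most twice the top valid dose; inconclusive = flat curve between -70 and -30%, or an invalid fit; inactive = flat within ±30%, wrong direction, or potency past limit.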

test: viability loss in HepG2 hepatoma cells – cell-based, cherry-picks, set 5, cytotoxicity control, dose response (AID 1053118); conditions: ATP luminescence, 72 h; series mostly up to 26 µM

| Structure (SMILES) | outcome |
| --- | --- |
| O=C(Nc1ccccc1F)N1C[C@H]2[C@@H](c3ccccc31)[C@@H](CO)N2C(=O)C1CC1 | inactive |
| Cc1ccc(S(=O)(=O)N2CC[C@H]3[C@H](CO)Nc4ccc(-c5cccc(C(=O)N(C)C)c5)cc4[C@H]32)cc1 | inactive |
| CC(NC(=O)CSc1ccc(S(=O)(=O)N2CCOCC2)cn1)c1ccc(Cl)cc1Cl (stereo not drawn) | inactive |
| CN1c2ccc(-c3ccccc3)cc2[C@H]2[C@H](CCN2C(=O)CN2CCOCC2)[C@H]1CO | inactive |
| Cn1cnc(S(=O)(=O)N2CCN(c3ccccc3)CC2)c1 | inactive |
| CS(=O)(=O)N1CCN(c2ccc(NC(=O)c3ccc([N+](=O)[O-])o3)cc2)CC1 | inactive |
| Cc1ccccc1S(=O)(=O)N1CC[C@H]2[C@H](CO)Nc3ccc(-c4ccc(C#N)cc4)cc3[C@H]21 | inactive |
| C[C@@H]1CN([C@H](C)CO)C(=O)c2cc(-c3ccccc3)cnc2O[C@@H]1CN(C)C(=O)c1cccc(F)c1 | inactive |
| C[C@H](CO)N1C[C@H](C)[C@@H](CN(C)C(=O)c2cccc(F)c2)Oc2ncc(-c3ccccc3)cc2C1=O | inactive |
| C[C@H](CO)N1C[C@H](C)[C@@H](CN(C)Cc2ccc(-c3ccccc3)cc2)Oc2ccc(NC(=O)CCCN(C)C)cc2C1=O | inactive |
| CCOC(=O)C1=C(C)Nc2nc3ccccc3n2C1c1ccncc1 (stereo not drawn) | inactive |
| C[C@@H]1CN([C@H](C)CO)C(=O)c2cc(NC(=O)CCCN(C)C)ccc2O[C@@H]1CN(C)Cc1ccc(-c2ccccc2)cc1 | inactive |
| CCc1nc2c(OCCc3cccc(OC)c3)cccn2c1N(C)C(=O)c1ccc(C)cc1 | inactive |
